Only some compounds are listed: those with a hit (about 32% of all), similar ones and a draw of the others.
PostGolgi yeast – phenotypic screen on post-Golgi transport, primary screen; post-Golgi transport phenotypic cell assay; inhibition, % at 10 µM; 98,000 tested, 0.9% active; AID 739, 2007;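 also: yeast cells grown in 1536-well plates; yeast grown about 18 h at 30C before absorbance read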
CYP2C19 inhib – blockers of cytochrome P450 2C19 activity – biochemical, luminescence, ADME assay, primary screen. P33261. CYP2C19 Supersomes, luciferin-H EGE luminescence, 30 min. inhibition, % at 5 µM. 96,000 tested, 21% active. AID 778, 2007;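 active = CYP2C19 inhibition above a set limit at 5 µM in the primary screen, cut at about 50% in these data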;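 also: plate controls were negative control wells for no effect and 2.5 mM tranylcypromine positive control for full effect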
Target sequence (P33261 whole entry, looked up): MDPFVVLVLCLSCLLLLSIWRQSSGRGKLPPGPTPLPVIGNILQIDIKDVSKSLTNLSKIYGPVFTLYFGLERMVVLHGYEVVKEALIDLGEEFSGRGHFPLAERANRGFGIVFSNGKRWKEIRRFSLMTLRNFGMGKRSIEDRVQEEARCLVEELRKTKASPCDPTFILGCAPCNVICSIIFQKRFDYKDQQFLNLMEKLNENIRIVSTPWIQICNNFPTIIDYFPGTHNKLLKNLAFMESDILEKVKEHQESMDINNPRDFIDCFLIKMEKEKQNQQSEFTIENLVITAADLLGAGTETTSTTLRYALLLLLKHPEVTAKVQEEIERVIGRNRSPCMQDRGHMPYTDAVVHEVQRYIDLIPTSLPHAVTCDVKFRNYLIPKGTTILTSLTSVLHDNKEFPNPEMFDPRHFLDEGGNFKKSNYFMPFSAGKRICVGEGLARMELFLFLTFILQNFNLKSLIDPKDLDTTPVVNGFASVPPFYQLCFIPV
CYP2C9 activ – human CYP2C9 activators, primary screen, biochemical, luminescence. Cytochrome P450 2C9 (Homo sapiens), P11712. recombinant CYP2C9, luciferin-H conversion; hits give high values; factor 1 = untreated enzyme, 0 = blocked. activation factor at 5 µM. 96,000 tested, 1.4% active;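 active = activation factor of 2 or more for CYP2C9 at a 5 µM dose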;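 also: 0 = sulfaphenazole-blocked wells and 1 = vehicle-only wells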
CYP2C19 act – human CYP2C19 activators, primary screen, biochemical, luminescence; recombinant CYP2C19, luciferin-H EGE luminescence; hits give high values; 0 = fully inhibited enzyme, 1 = untreated enzyme; activation factor at 5 µM; 96,000 tested, under 10 active;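 active = activation factor of at least 2 at 5 µM in the primary screen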;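 also: 0 = wells with 2.5 mM tranylcypromine and 1 = vehicle-only wells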
PostGolgi ctrl – growth inhibition of yeast control strain, primary screen, counter-screen for post-Golgi transport modulator project. efflux-deficient yeast background strain, growth absorbance A615, 16 h. inhibition, % at 10 µM. 98,000 tested, 5% active. AID 738, 2007
CYP2C9 inh – blockers of cytochrome P450 2C9 activity – biochemical, luminescence, ADME assay, primary screen. P11712. CYP2C9 Supersomes, luciferin-H conversion. inhibition, % at 5 µM. 96,000 tested, 20% active. AID 777, 2007;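 active = blocking of liver enzyme CYP2C9 beyond about 50% at 5 µM, limit read from the data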
An asterisk follows results filed as active. Rule as the data show it, unless noted: active = inhibition above about 30%; inactive = the rest.

C=CCn1c(=N)n(CC(=O)OCC)c2ccccc21 was read as PostGolgi yeast 1, CYP2C19 inhib 4, CYP2C9 activ 1, CYP2C19 act 1, PostGolgi ctrl 5 and CYP2C9 inh 5.
`CCOC(=O)c1c(NC(=O)c2ccco2)sc(C(=O)N2CCCC2)c1C` gave PostGolgi yeast -1, CYP2C19 inhib 44, CYP2C9 activ 0.4, CYP2C19 act 0.6, PostGolgi ctrl 14 and CYP2C9 inh 56*.
O=C(CN1C(=O)CCS(=O)(=O)c2ccccc21)Nc1cccc(Cl)c1 was read as PostGolgi yeast 0 and PostGolgi ctrl 6.
`CCC(CC)C(=O)Nc1nc(-c2ccc3c(c2)CCN3C(=O)C2CC2)c(C)s1` gave PostGolgi yeast 5, CYP2C19 inhib 33, CYP2C9 activ 0.2, CYP2C19 act 0.7, PostGolgi ctrl 17 and CYP2C9 inh 81*.
Screening COCC(C)NC(=O)c1cc(-c2ccc(OC)c(OC)c2)on1 (stereo not given) returned PostGolgi yeast 0, CYP2C19 inhib 5, CYP2C9 activ 1.2, CYP2C19 act 1, PostGolgi ctrl 17 and CYP2C9 inh -20.
Screening O=C(Nc1ccccc1)NC1CS(=O)(=O)CC1O (stereo not given) returned PostGolgi yeast 1, CYP2C19 inhib -17, CYP2C9 activ 1.1, CYP2C19 act 1.2, PostGolgi ctrl 4 and CYP2C9 inh -13.
For Cc1cccc(-n2nc(C(=O)Nc3ccccc3)n3c(=O)cc(-c4ccccc4)nc23)c1 the results were PostGolgi yeast 8, CYP2C19 inhib 6, CYP2C9 activ 0.9, CYP2C19 act 0.9, PostGolgi ctrl 10 and CYP2C9 inh 13.
O=C(CSc1ncn[nH]1)NCCOc1ccccc1 was read as PostGolgi yeast 24, CYP2C19 inhib 39, CYP2C9 activ 0.9, CYP2C19 act 0.6, PostGolgi ctrl 2 and CYP2C9 inh 11.
Screening O=S(=O)(c1ccc(NC2CCCCC2)cc1)N1CCOCC1 returned PostGolgi yeast 6, CYP2C19 inhib 9, CYP2C9 activ 0.6, CYP2C19 act 0.9, PostGolgi ctrl -5 and CYP2C9 inh 37.
CCc1ccc(N2CSC3=C(C#N)C(c4cccs4)CC(=O)N3C2)cc1 (stereo not given) was read as PostGolgi yeast -3, CYP2C19 inhib 7, CYP2C9 activ 0.7, CYP2C19 act 0.9, PostGolgi ctrl 5 and CYP2C9 inh 30.
Screening Cc1ccc(-n2c(Cc3cccn3C)nnc2SCC(=O)Nc2ccc3c(c2)OCO3)cc1 returned PostGolgi yeast 0, CYP2C19 inhib 46, CYP2C9 activ 0.4, CYP2C19 act 0.5, PostGolgi ctrl 7 and CYP2C9 inh 56*.
`CC(C)CNS(=O)(=O)c1ccc(CCC(=O)Nc2ccc3c(c2)OCO3)cc1` gave PostGolgi yeast -10, CYP2C19 inhib 5, CYP2C9 activ 0.6, CYP2C19 act 1, PostGolgi ctrl 1 and CYP2C9 inh 38.
`CCOc1ccccc1N(C(=O)Cn1nnnc1-c1ccc(C)o1)C(CC)C(=O)NC(C)(C)C` (stereo not given) gave PostGolgi yeast 9 and PostGolgi ctrl 4.
For CCn1c(SCc2nc3sc(C(=O)O)c(C)c3c(=O)[nH]2)nc2ccccc21 the results were PostGolgi yeast 16, CYP2C19 inhib 2, CYP2C9 activ 0.4, CYP2C19 act 1, PostGolgi ctrl 0 and CYP2C9 inh 55*.
`COc1ccnc(NCc2ccc(Cl)cc2)c1C#N` gave PostGolgi yeast 7, CYP2C19 inhib 100*, CYP2C9 activ 0.7, CYP2C19 act 0, PostGolgi ctrl 13 and CYP2C9 inh 30.
CCN(CC)C(=O)CSc1nnc(CCN)o1 was read as PostGolgi yeast 6, CYP2C19 inhib 48, CYP2C9 activ 0.5, CYP2C19 act 0.5, PostGolgi ctrl 1 and CYP2C9 inh 53*.
Cc1nn2cc(-c3ccccc3)nc2[nH]c1=O was read as PostGolgi yeast 1, CYP2C19 inhib 5, CYP2C9 activ 0.3, CYP2C19 act 0.9, PostGolgi ctrl 23 and CYP2C9 inh 74*.
`CCOc1ccccc1N1CCN(Cc2cccc(OC)c2OC)CC1` gave PostGolgi yeast -8, CYP2C19 inhib 48, CYP2C9 activ 1.1, CYP2C19 act 0.5, PostGolgi ctrl 16 and CYP2C9 inh -7.
Cn1c(SCC(=O)N/N=C/c2cccs2)nc2ccccc21 was read as PostGolgi yeast 1, CYP2C19 inhib 43, CYP2C9 activ 2*, CYP2C19 act 0.6, PostGolgi ctrl 4 and CYP2C9 inh -101.
O=C(CNS(=O)(=O)c1ccc(F)cc1)N1CCN(c2ccccc2)CC1 was read as PostGolgi yeast 10, CYP2C19 inhib 18, CYP2C9 activ 1.1, CYP2C19 act 0.8, PostGolgi ctrl -6 and CYP2C9 inh -8.
Screening CCCC(=O)Nc1cccc(NC(=O)c2ccc3c(c2)OCO3)c1 returned PostGolgi yeast -8, CYP2C19 inhib 44, CYP2C9 activ 0.5, CYP2C19 act 0.6, PostGolgi ctrl 26 and CYP2C9 inh 52*.
`Clc1ccc(C2=CC(c3ccco3)n3ncnc3N2)cc1` (stereo not given) gave PostGolgi yeast 4, CYP2C19 inhib 16, CYP2C9 activ 0.9, CYP2C19 act 0.8, PostGolgi ctrl 15 and CYP2C9 inh 7.
For Cc1nn(-c2ccccn2)c2nc(-c3cccs3)cc(C(=O)NCc3ccco3)c12 the results were PostGolgi yeast 15, CYP2C19 inhib 61*, CYP2C9 activ 0.1, CYP2C19 act 0.4, PostGolgi ctrl 7 and CYP2C9 inh 86*.
Cc1ccc(-n2nnnc2SCC(=O)Nc2cccc(NC(=O)c3ccco3)c2)cc1C was read as PostGolgi yeast 2, CYP2C19 inhib 50*, CYP2C9 activ 0.8, CYP2C19 act 0.5, PostGolgi ctrl 38* and CYP2C9 inh 19.
Screening O=C(O)C1CC=CCC1C(=O)NCCc1cccc(Cl)c1 (stereo not given) returned PostGolgi yeast 5, CYP2C19 inhib 6, CYP2C9 activ 1.1, CYP2C19 act 0.9, PostGolgi ctrl 1 and CYP2C9 inh -10.
Screening CCOc1ccc(OCc2ccc(C(=O)NCc3ccncc3)o2)cc1 returned PostGolgi yeast -3, CYP2C19 inhib 92*, CYP2C9 activ 0.2, CYP2C19 act 0.1, PostGolgi ctrl 29 and CYP2C9 inh 80*.
For COc1ccc(C(=O)COC(=O)CCn2nnc(-c3cccc(O)c3OC)n2)cc1 the results were PostGolgi yeast 0, CYP2C19 inhib 8, CYP2C9 activ 1, CYP2C19 act 0.9, PostGolgi ctrl 0 and CYP2C9 inh 0.
CCc1ccc(NC(=O)CSc2nc3ccccc3c(=O)n2CCCC(=O)N2CCCC2)cc1 was read as PostGolgi yeast -10, CYP2C19 inhib 37, CYP2C9 activ 0.6, CYP2C19 act 0.6, PostGolgi ctrl 9 and CYP2C9 inh 38.
